Measured values from PubChem BioAssay (NCATS).
“And” between values parts separate entries of the source, which are not always exact repeats. Identical values can stand only once. Inconclusive results are not listed. Entries that show only a call come without a potency. The source holds several records for some structures; these can differ, active in one and inactive in another. The source made the active and inactive calls. Unless noted, the call rests on the fitted dose curve; in most records, active means well fitted curve in the direction sought with a large enough effect; inconclusive means small, poorly fitted or top-dose-only effect, or another doubt; inactive means no such curve, though single readings can be large; an effect the other way counts as inactive or inconclusive.

Columns and labels:
[1] = Identifying Small Molecule Inhibitors of Pancreatic Cancer Stem Cells (A2780, Spheroid) (AID 1259357); settings: Potency: A2780 spheroid viability;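 further: compound exposure lasted 48 h before the ATP luminescence read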
How it was run: (§1)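 Monolayer and spheroid cultures are compared. Spheroids form over 14 days in stem cell medium on hydrogel-coated low-attachment plates, then are exposed to compound for 48 h before CellTiter-Glo luminescence.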

[2] = Identifying Small Molecule Inhibitors of Pancreatic Cancer Stem Cells (SN12C, Spheroid) (AID 1259360); settings: Potency: SN12C spheroid viability; further: potency means the concentration at half of the fitted maximal effect
How it was run: as §1

[3] = Identifying Small Molecule Inhibitors of Pancreatic Cancer Stem Cells (A278, Adherent) (AID 1259361);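 further: viability read after 48 h compound exposure; nearly all actives have a fitted effect of over 35% in size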
How it was run: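 Endpoint: ATP-based luminescence, 48 h drug exposure. Bortezomib at 9.2 uM final as full-kill control; DMSO vehicle as negative control; activity normalized between vehicle and cell-free wells.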

[4] = P-glycoprotein substrates identified in KB-8-5-11 adenocarcinoma cell line, qHTS therapeutic library screen (AID 1346987); further: nearly all actives have a fitted effect of over 65% in size; further: potency means the concentration at half of the fitted maximal effect
How it was run: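 P-gp-mediated resistance screen: KB-8-5-11 cells treated 72 h with compounds in dose-response. CellTiter-Glo viability.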

[5] = NS1 protein of Zika virus - qHTS assay to identify small molecule inhibitors in human HEK 293 cells (AID 1347053); further: series mostly up to about 46 µM; nearly all actives have a fitted effect of over 55% in size
How it was run: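 HEK 293; 20 h pre-culture, 37 C/5% CO2; cpd 1 h pre-infection; ZIKV MR766, MOI = 0.5, 24 h, 37 C; TR-FRET NS1 readout (two anti-NS1 Abs); norm. to no-virus vs infected.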

[6] = qHTS for Inhibitors of the Functional Ribonucleoprotein Complex (vRNP) of Lymphocytic Choriomeningitis Arenaviruses (LCMV): Viability assay - alamar blue signal for LCMV Primary Screen (AID 1347085; calls by dose curve; tested in HEK293 reporter line; further: nearly all actives have a fitted effect of over 80% in size; further: potency means the concentration at half of the fitted maximal effect)
[7] = qHTS for Inhibitors of the Functional Ribonucleoprotein Complex (vRNP) of Lassa (LASV) Arenavirus: LASV Primary Screen - GLuc reporter signal (AID 1347082; calls by dose curve; tested in HEK293 reporter line; further: nearly all actives have a fitted effect of over 60% in size; further: potency means the concentration at half of the fitted maximal effect)
[8] = qHTS for Inhibitors of the Functional Ribonucleoprotein Complex (vRNP) of Lassa (LASV) Arenavirus: Viability assay - alamar blue signal for LASV Primary Screen (AID 1347083; calls by dose curve; tested in HEK293 reporter line; further: series mostly up to about 57 µM; nearly all actives have a fitted effect of over 80% in size)
[9] = target: Nucleoprotein (Lymphocytic choriomeningitis virus (strain Armstrong)) (UniProt P09992); assay: qHTS for Inhibitors of the Functional Ribonucleoprotein Complex (vRNP) of Lymphocytic Choriomeningitis Arenaviruses (LCMV): LCMV Primary Screen - GLuc reporter signal (AID 1347086; calls by dose curve; further: series mostly up to about 57 µM; nearly all actives have a fitted effect of over 70% in size)
[10] = Natriuretic polypeptide receptor (hNpr1) antagonism - Pilot counterscreen GloSensor control cell line (AID 1347045; calls by dose curve; further: series mostly up to about 38 µM)
How it was run: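 This counterscreen uses HEK293 cells expressing the GIP/pGS-40F cGMP biosensor. Compound-treated cells are challenged with 50 uM sodium nitroprusside, and the luciferase signal is compared before and after stimulation.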

[11] = target: Atrial natriuretic peptide receptor 1 (Homo sapiens) (UniProt P16066); assay: Natriuretic polypeptide receptor (hNpr1) antagonism - Pilot screen (AID 1347049; calls by dose curve;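 further: agonist-evoked cGMP luminescence read 20 min after hNppA addition; series mostly up to about 58 µM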)
How it was run: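 HEK293 cells expressing hNpr1 and GloSensor cGMP luciferase, 1500/well, loaded with 2% GloSensor reagent 2 h, compound 30 min at room temperature; luminescence read before and 20 min after 0.1 nM hNppA stimulation.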

[12] = target: Atrial natriuretic peptide receptor 2 (Homo sapiens) (UniProt P20594); assay: Natriuretic polypeptide receptor (hNpr2) antagonism - Pilot subtype selectivity assay (AID 1347050; calls by dose curve)
How it was run: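 HEK293 cells expressing hNpr2 and a GloSensor cGMP luciferase sensor, 1500/well, preloaded 2 h with 2% GloSensor reagent, compound 30 min, then 1 nM hNppC for 20 min. Antagonism from luminescence after versus baseline pre-read; LOPAC in 1:5 titrations.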

[13] = target: T1, Tyrosine-protein phosphatase non-receptor type substrate 1 (Homo sapiens) + Leukocyte surface antigen CD47 (Homo sapiens) (UniProt P78324+Q08722); assay: CD47-SIRPalpha protein protein interaction - LANCE assay qHTS validation (AID 1347057; active means well fitted curve in the direction sought with a large enough effect in the signal ratio, with a control signal flat, not every such curve was filed as active; the % refers to the signal ratio; further: series mostly up to about 38 µM)
How it was run: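 First, His-tagged CD47 and Eu-labelled anti-His antibody met the compound for 30 min; next, site-specifically biotinylated SIRPalpha was added for 30 min; finally streptavidin-APC was added before reading the TR-FRET ratio.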

[14] = target: T1, Tyrosine-protein phosphatase non-receptor type substrate 1 (Homo sapiens) + Leukocyte surface antigen CD47 (Homo sapiens); assay: CD47-SIRPalpha protein protein interaction - HTRF assay qHTS validation (AID 1347058; active means well fitted curve in the direction sought with a large enough effect in the signal ratio, not every such curve was filed as active; the % refers to the signal ratio;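 further: recombinant soluble extracellular CD47 with His tag and biotinylated SIRPalpha domains; series mostly up to about 38 µM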)
How it was run: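 TR-FRET read (Ch1/Ch2 ratio) of soluble extracellular CD47 and Avi-biotinylated SIRPalpha domains in PBS pH 7.4 with 0.05% IGEPAL; 7-point compound titration. Sequential 30 min room-temperature steps; non-biotinylated SIRPalpha as control inhibitor.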

[15] = target: Parathyroid hormone/parathyroid hormone-related peptide receptor (Homo sapiens) (UniProt Q03431); assay: qHTS for PTHR1 Agonists: Optimization Screen against the NCGC LOPAC library (AID 1347079);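 further: GloSensor cAMP luminescence in HEK-293 GP2 cells expressing human PTHR1 with IBMX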
How it was run: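 Compounds were tested across a qHTS titration. PTHR1-expressing GP2 cells report cAMP rises via GloSensor luminescence after 1 hr compound exposure at 37C with IBMX present.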

[16] = qHTS assay to identify small molecule inhibitors of chordoma cells - UCH-1 (AID 1259355); further: nearly all actives have a fitted effect of over 55% in size
How it was run: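 Cells (800/well) were seeded and left overnight at 37 C, 5% CO2, then treated with drugs at 15 concentrations plus a combination mix of auranofin, camptothecin, doxorubicin, rubitecan and topotecan. Viability after 48hr was read by CellTiter-Glo luminescence.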

[17] = P-glycoprotein substrates identified in KB-3-1 adenocarcinoma cell line, qHTS therapeutic library screen (AID 1346986); further: nearly all actives have a fitted effect of over 60% in size
How it was run: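 Compounds were tested in dose-response against KB-3-1 and KB-8-5-11 cells at 37 degree C for 72 h, and viability was measured by luminescence. AC50 values came from curve fitting with class-based activity calls.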

[18] = qHTS assay to identify small molecule inhibitors of chordoma cells - UCH-2 (AID 1259356); further: series mostly up to about 46 µM

T1 sequence (P78324 whole entry, looked up): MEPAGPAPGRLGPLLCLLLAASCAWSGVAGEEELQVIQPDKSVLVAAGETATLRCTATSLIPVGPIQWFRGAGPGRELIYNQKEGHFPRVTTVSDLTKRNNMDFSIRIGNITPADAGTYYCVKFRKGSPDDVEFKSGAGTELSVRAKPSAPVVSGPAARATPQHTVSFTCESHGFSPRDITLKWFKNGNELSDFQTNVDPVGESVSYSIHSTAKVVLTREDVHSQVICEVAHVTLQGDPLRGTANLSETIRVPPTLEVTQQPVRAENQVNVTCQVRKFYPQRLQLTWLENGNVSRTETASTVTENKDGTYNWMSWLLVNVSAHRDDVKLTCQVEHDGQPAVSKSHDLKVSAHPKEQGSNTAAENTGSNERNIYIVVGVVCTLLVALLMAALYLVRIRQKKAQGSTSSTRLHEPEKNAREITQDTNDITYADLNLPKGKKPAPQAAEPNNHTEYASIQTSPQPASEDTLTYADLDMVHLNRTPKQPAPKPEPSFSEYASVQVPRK
T1 sequence (Q08722 whole entry, looked up): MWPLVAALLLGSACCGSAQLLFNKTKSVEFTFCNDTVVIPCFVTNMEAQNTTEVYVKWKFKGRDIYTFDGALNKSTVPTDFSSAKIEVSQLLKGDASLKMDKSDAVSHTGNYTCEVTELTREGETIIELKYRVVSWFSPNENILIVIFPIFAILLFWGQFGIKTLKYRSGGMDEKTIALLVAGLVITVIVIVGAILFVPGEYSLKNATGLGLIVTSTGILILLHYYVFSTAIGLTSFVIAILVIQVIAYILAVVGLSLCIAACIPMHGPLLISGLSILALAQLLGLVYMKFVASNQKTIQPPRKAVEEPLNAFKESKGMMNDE
Nucleoprotein (Lymphocytic choriomeningitis virus (strain Armstrong)), sequence (P09992 whole entry, looked up): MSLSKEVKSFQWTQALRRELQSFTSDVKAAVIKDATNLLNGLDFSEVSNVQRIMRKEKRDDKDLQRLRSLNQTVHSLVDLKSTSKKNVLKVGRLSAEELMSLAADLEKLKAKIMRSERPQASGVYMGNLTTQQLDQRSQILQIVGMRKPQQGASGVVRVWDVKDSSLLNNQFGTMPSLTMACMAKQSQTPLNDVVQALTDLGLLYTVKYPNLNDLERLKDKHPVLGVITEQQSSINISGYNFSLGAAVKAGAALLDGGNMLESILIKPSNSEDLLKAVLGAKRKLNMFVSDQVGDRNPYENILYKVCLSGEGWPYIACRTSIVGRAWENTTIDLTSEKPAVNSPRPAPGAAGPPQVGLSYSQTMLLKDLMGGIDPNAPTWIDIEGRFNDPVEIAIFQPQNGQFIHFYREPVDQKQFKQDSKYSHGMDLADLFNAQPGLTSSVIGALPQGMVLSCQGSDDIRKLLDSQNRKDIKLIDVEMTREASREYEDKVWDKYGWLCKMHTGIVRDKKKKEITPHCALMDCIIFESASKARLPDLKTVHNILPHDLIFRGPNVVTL
Atrial natriuretic peptide receptor 1 (Homo sapiens), sequence (P16066 whole entry, looked up): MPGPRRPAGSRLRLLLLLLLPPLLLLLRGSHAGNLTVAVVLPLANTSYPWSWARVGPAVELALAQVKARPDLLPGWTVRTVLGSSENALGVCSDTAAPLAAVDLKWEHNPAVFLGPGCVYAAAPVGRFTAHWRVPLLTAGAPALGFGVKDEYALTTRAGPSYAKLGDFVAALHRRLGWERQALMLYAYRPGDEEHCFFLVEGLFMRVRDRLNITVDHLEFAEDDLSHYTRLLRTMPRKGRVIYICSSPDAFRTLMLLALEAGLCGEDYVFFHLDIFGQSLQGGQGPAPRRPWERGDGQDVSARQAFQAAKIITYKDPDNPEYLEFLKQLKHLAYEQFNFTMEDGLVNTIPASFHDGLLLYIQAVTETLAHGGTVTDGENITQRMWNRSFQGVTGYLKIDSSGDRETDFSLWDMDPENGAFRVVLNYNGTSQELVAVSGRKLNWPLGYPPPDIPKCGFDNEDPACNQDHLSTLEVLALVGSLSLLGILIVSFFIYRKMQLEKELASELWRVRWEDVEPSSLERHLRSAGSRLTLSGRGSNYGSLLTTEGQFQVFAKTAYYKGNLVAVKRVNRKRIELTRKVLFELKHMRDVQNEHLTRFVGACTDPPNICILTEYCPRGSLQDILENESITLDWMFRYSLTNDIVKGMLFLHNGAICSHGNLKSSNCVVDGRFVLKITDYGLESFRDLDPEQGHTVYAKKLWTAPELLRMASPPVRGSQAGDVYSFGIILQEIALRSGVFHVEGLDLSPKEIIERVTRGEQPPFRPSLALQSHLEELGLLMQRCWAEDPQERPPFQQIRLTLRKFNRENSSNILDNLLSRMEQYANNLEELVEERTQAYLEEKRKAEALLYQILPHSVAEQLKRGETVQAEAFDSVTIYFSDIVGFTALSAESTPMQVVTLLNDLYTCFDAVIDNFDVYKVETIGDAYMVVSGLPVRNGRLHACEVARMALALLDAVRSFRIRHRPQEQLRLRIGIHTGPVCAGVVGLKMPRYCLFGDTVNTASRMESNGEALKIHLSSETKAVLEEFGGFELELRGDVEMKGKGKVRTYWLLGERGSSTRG
Parathyroid hormone/parathyroid hormone-related peptide receptor (Homo sapiens), sequence (Q03431 whole entry, looked up): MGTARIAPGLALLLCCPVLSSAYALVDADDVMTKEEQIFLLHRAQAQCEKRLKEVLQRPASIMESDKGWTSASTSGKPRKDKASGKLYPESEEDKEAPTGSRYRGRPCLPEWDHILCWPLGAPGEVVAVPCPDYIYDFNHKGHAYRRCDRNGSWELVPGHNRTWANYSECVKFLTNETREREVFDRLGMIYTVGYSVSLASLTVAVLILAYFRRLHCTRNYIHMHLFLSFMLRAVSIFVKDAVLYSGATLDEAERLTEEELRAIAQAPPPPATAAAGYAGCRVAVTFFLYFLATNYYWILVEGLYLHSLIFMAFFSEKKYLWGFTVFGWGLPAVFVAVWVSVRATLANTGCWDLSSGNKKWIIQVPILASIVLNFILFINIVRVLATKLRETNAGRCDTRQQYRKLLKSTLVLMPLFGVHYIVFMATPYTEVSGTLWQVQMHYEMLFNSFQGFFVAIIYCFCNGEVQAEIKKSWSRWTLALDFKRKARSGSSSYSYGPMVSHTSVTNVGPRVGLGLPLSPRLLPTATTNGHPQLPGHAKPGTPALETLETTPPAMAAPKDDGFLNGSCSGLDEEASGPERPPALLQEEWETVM
Atrial natriuretic peptide receptor 2 (Homo sapiens), sequence (P20594 whole entry, looked up): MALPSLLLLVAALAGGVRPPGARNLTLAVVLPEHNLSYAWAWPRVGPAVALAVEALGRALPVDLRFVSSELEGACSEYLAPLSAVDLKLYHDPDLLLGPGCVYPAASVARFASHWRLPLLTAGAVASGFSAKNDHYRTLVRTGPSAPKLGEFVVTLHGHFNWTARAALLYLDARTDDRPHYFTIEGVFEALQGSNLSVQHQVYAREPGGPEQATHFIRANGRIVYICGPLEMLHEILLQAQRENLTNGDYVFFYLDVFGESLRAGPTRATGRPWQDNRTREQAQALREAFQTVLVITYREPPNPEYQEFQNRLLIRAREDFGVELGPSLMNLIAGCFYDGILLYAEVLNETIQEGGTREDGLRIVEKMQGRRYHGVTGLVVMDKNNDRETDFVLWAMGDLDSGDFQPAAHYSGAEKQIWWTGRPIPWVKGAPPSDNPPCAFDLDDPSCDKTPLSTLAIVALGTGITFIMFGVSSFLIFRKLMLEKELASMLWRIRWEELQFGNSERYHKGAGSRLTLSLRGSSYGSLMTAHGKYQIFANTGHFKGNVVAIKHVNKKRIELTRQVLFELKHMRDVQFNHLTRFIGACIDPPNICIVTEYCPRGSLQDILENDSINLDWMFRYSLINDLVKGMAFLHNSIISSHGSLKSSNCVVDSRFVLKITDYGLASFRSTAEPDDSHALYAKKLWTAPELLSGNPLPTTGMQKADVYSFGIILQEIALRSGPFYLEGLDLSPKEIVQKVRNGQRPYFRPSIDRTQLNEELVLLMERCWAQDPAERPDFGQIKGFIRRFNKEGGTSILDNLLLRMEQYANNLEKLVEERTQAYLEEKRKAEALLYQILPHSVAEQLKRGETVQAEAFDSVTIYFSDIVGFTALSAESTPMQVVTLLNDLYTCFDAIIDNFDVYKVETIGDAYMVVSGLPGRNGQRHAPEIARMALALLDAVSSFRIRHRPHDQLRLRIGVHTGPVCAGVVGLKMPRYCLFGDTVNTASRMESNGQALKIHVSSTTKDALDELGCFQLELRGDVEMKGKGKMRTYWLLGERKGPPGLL

SMILES: CN(C)CCN(C)CCc1ccc(Cl)c(Cl)c1
- Potency [1]: inactive
- Potency [2]: 18.7 µM (active)
- IC50 (viability decrease) [3]: inactive
- Potency [4]: inactive
- Potency [5]: inactive
- Potency [6]: 21.7 µM (active)

SMILES: CN(C)CCCN1c2ccccc2Sc2ccc(Cl)cc21
- Potency [7]: inactive

SMILES: COC(=O)C1=C(C)NC(C)=C(C(=O)OC(C)C)C1c1cccc2nonc12 (stereo not drawn)
- Potency [7]: inactive

SMILES: C[C@]12CC[C@H]3[C@@H](CCC4=CC(=O)CC[C@@H]43)[C@@H]1CC[C@@H]2OC(=O)CCc1ccccc1
- Potency [5]: inactive
- Potency [7]: inactive
- Potency [8]: inactive
- Potency [6]: inactive
- Potency [9]: inactive

SMILES: Cc1cccc(C)c1NC(=O)CN1CCCC1=O
- Potency [4]: inactive
- Potency [10]: inactive
- Potency [11]: inactive
- Potency [12]: inactive
- Potency [5]: inactive
- outcome [13]: inactive
- outcome [14]: inactive
- outcome [15]: inactive
- Potency [7]: inactive
- Potency [8]: inactive
- Potency [6]: inactive
- Potency [9]: inactive

SMILES: CCCN1CCC[C@@H]2Cc3[nH]ncc3C[C@H]21
- Potency [4]: inactive
- Potency [10]: inactive
- Potency [11]: inactive
- Potency [12]: inactive
- Potency [5]: inactive
- outcome [13]: inactive
- outcome [14]: inactive
- outcome [15]: inactive
- Potency [7]: inactive
- Potency [8]: inactive
- Potency [6]: inactive
- Potency [9]: inactive

SMILES: CC1OC(C)OC(C)O1 (stereo not drawn)
- Potency [16]: inactive
- Potency [5]: inactive
- Potency [7]: inactive
- Potency [8]: inactive
- Potency [6]: inactive
- Potency [9]: inactive

SMILES: Cn1cc(C2=C(c3cn(C4CCN(Cc5ccccn5)CC4)c4ccccc34)C(=O)NC2=O)c2ccccc21
- Potency [2]: inactive
- Potency [17]: inactive
- Potency [4]: inactive
- Potency [5]: inactive
- Potency [7]: inactive

SMILES: C=CC(=O)Nc1cc2c(Nc3ccc(F)c(Cl)c3)ncnc2cc1OCCCN1CCOCC1
- Potency [7]: inactive

SMILES: CC(=O)[C@]1(O)Cc2c(O)c3c(c(O)c2[C@@H](O[C@H]2C[C@H](N)[C@H](O)[C@H](C)O2)C1)C(=O)c1ccccc1C3=O
- Potency [7]: 3.98 µM (active)

SMILES: CSc1ccc2c(c1)N(CCC1CCCCN1C)c1ccccc1S2 (stereo not drawn)
- Potency [7]: inactive

SMILES: Oc1cc(Cl)ccc1Oc1ccc(Cl)cc1Cl
- Potency [18]: inactive
- Potency [4]: inactive and 31.6 µM (active)
- Potency [5]: inactive
- Potency [7]: inactive
- Potency [8]: inactive
- Potency [6]: inactive
- Potency [9]: inactive

SMILES: O=C(O)P(=O)(O)O
- Potency [17]: inactive
- Potency [4]: inactive
- Potency [7]: inactive
- Potency [8]: inactive
- Potency [6]: inactive
- Potency [9]: inactive

SMILES: CC1=C2C[C@@H]3[C@@H](CC=C4C[C@@H](O)CC[C@@]43C)[C@@H]2CC[C@]12O[C@H]1C[C@H](C)CN[C@H]1[C@H]2C
- Potency [2]: inactive
- IC50 (viability decrease) [3]: inactive
- Potency [4]: inactive
- Potency [5]: inactive
- Potency [7]: inactive
- Potency [8]: inactive
- Potency [6]: inactive
- Potency [9]: inactive

SMILES: COC[C@@H](NC(C)=O)C(=O)NCc1ccccc1
- Potency [4]: inactive
- Potency [5]: inactive
- Potency [7]: inactive
- Potency [8]: inactive
- Potency [6]: inactive
- Potency [9]: inactive
